Hits are enriched below; roughly 32% of the tested compounds scored in any of these assays.
PostGolgi yeast: growth inhibition of a yeast mutant, post-Golgi transport screen. post-Golgi transport phenotypic cell assay. inhibition, % at 10 µM. 98,000 tested, 0.9% active;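 note: yeast cells grown in 1536-well plates; yeast grown about 18 h at 30C before absorbance read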
CYP2C19 inhib: human CYP2C19 inhibition; P33261; CYP2C19 Supersomes, luciferin-H EGE luminescence, 30 min; inhibition, % at 5 µM; 96,000 tested, 21% active; AID 778;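 active = CYP2C19 inhibition above a set limit at 5 µM in the primary screen, cut at about 50% in these data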;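 note: plate controls were negative control wells for no effect and 2.5 mM tranylcypromine positive control for full effect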
Target sequence (P33261 whole entry, looked up): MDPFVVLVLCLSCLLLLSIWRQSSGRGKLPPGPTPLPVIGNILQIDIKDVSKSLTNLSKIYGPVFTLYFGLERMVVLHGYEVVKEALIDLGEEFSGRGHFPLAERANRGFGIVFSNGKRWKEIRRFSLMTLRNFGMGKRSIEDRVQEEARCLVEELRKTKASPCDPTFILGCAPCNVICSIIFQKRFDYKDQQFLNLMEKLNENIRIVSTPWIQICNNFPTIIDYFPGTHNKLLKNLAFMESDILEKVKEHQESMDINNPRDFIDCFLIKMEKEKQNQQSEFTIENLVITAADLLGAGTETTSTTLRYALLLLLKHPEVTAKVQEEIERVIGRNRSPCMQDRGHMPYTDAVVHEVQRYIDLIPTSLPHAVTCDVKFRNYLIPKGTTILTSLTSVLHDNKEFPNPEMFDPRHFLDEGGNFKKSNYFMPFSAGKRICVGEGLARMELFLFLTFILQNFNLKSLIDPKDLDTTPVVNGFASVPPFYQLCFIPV
CYP2C9 inh: blocks human cytochrome P450 2C9; CYP2C9 Supersomes, luciferin-H conversion, luminescence; inhibition, % at 5 µM; 96,000 tested, 20% active;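 active = blocking of liver enzyme CYP2C9 beyond about 50% at 5 µM, limit read from the data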
CYP2C19 activ: increases human CYP2C19 enzyme activity; 96,000 tested, under 10 active; activation factor at 5 µM; recombinant CYP2C19, luciferin-H EGE luminescence; hits give high values; 0 = fully inhibited enzyme, 1 = untreated enzyme;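 active = activation factor of at least 2 at 5 µM in the primary screen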;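 note: 0 = wells with 2.5 mM tranylcypromine and 1 = vehicle-only wells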
PostGolgi ctrl: yeast control strain growth, post-Golgi counter-screen; efflux-deficient yeast background strain, growth absorbance A615, 16 h; 98,000 tested, 5% active; inhibition, % at 10 µM
CYP2C9 activ: activators of human CYP2C9 | 96,000 tested, 1.4% active | AID 1024 | P11712 | activation factor at 5 µM | recombinant CYP2C9, luciferin-H conversion, luminescence; hits give high values; factor 1 = untreated enzyme, 0 = blocked;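 active = activation factor of 2 or more for CYP2C9 at a 5 µM dose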;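 note: 0 = sulfaphenazole-blocked wells and 1 = vehicle-only wells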
* hit, by the source's call; . = not tested or not shown. Cut-off read from the data, not from the text of the source, unless noted: active = inhibition above about 30%; inactive = the rest.

SMILES	PostGolgi yeast	CYP2C19 inhib	CYP2C9 inh	CYP2C19 activ	PostGolgi ctrl	CYP2C9 activ
CCC1(CC)C(=O)N(C)C(=O)NC1=Nc1ccccc1	-3	19	12	0.8	-6	0.9
O=c1c2cccc3c2c(nn1CN1CCOCC1)-c1ccccc1-3	41*	-11	8	1.1	2	0.9
COc1ccc(C2(O)CCN(C(=O)c3ccc4c(c3)OCO4)CC2)cc1	-5	30	37	0.7	3	0.6
Cc1nc2cc(Cl)c(Cl)cc2nc1C	4	-2	5	1	-10	1
COCC(C)n1c(C)cc(C(=O)CN2C(=O)NC(Cc3c[nH]c4ccccc34)C2=O)c1C (stereo not given)	13	41	46	0.6	16	0.5
Cc1ccc(S(=O)(=O)CC#CCOC(=O)c2ccc([N+](=O)[O-])cc2)cc1	4	24	34	0.8	-1	0.7
O=C(Nc1ccnc(-c2cccnc2)n1)c1ccc(Cl)cc1	6	7	14	0.9	4	0.9
CC(C)=CCC(C)(C)CNC(=O)NC1CCCCC1	-5	.	.	.	25	.
FC(F)(F)c1cccc(N2CCN(c3nnnn3-c3ccccc3)CC2)c1	-1	98*	100*	0	2	0
CCS(=O)(=O)c1ccc2oc(Nc3ccccc3C)nc2c1	-1	59*	54*	0.4	2	0.5
COc1ccc2c(c1)Cc1sc(NC(=O)c3cccs3)nc1-2	14	70*	85*	0.3	9	0.2
CCOc1ccc2nc(NC(NC(=O)CC)(C(=O)OC)C(F)(F)F)sc2c1 (stereo not given)	-7	70*	44	0.3	-5	0.6
COc1cc(S(=O)(=O)Nc2ccccc2)ccc1NC=O	1	27	-63	0.7	-1	1.6
CN(C)S(=O)(=O)c1ccc(-c2csnn2)s1	14	37	-45	0.6	15	1.5
C/C(CC(C)(C)C1CCCCC1)=N\NC(N)=S	107*	93*	35	0.1	100*	0.7
CCOc1ccc(N(CC(=O)Nc2ccc(OC)cc2)S(C)(=O)=O)cc1	-8	11	20	0.9	-3	0.8
COc1ccc(Cc2nc(-c3cccs3)no2)cc1OC	-1	78*	65*	0.2	10	0.3
O=C(c1ccco1)N1CCN(C(=O)C2CCCc3c2[nH]c2ccc(Cl)cc32)CC1 (stereo not given)	-6	45	39	0.6	23	0.6
N#Cc1nc(COc2ccc(Cl)cc2)oc1N1CCCCCC1	-2	89*	97*	0.1	45*	0
CCOC(=O)n1c(=O)n(Cc2ccccc2)c2ccccc21	12	70*	18	0.3	12	0.8
O=C(COc1ncnc2ccccc12)N1CCN(S(=O)(=O)c2ccc(Cl)cc2)CC1	-7	10	33	0.9	-7	0.7
CC(=O)c1cc(Cc2csc(C(C)=O)c2)cs1	.	62*	35	0.4	.	0.6
O=C(CCn1cccc1)NCc1ccc(Cl)cc1	9	64*	-4	0.4	14	1
Cc1ccc(C(=O)NCc2ccco2)cc1S(=O)(=O)N1CCOCC1	-1	-3	4	1	2	1
CC(C)CCN(C)C1CCN(S(=O)(=O)c2cccc(C(F)(F)F)c2)CC1	24	52*	28	0.5	7	0.7
SMILES	PostGolgi yeast	CYP2C19 inhib	CYP2C9 inh	CYP2C19 activ	PostGolgi ctrl	CYP2C9 activ
Cn1cnc2c1c(=O)n(Cc1ccccc1)c(=O)n2C	-7	25	4	0.8	-7	1
CCOC(=O)c1cccnc1SCC(=O)NC(C)CC (stereo not given)	2	.	.	.	3	.
Cc1ccccc1NC1=C(Cl)C(=O)OC1OC(C)C (stereo not given)	-6	96*	30	0	0	0.7
CCCn1c(=O)c(C(=O)NCc2ccc(OC)c(OC)c2)c(O)c2ccccc21	-2	39	87*	0.6	-1	0.1
C=CCOC(=O)C1=C(C)OC(N)=C(C#N)C1c1c(C)nn(-c2ccccc2)c1Cl (stereo not given)	-4	89*	82*	0.1	21	0.2
O=C(NCc1cccs1)c1cnc2sccn2c1=O	-4	1	2	1	7	1
Cc1cc2c(c(N)n1)c(=O)oc1ccccc12	2	7	19	0.9	6	0.8
NC(=O)c1oc2ccc(Cl)cc2c1NC(=O)CN1CCOCC1	-1	52*	16	0.5	-2	0.8
CCOc1nc(Nc2ccc(OC)c(Cl)c2)nc(OCC)n1	14	5	8	0.9	36*	0.9
O=C(NCc1ccc(N2CCCC2=O)cc1)c1cn(Cc2ccccc2)nn1	-3	4	8	1	-2	0.9
COC(=O)c1ccccc1NC(=O)Cn1ccnc1	0	100*	84*	0	0	0.2
Cc1oc2c(c1C(=O)NC(Cc1c[nH]c3ccccc13)C(=O)O)CCCC2 (stereo not given)	-8	43	80*	0.6	-3	0.2
CCCOc1ccccc1NC(=O)/C=C/C(N)=O	2	2	-14	1	6	1.1
Oc1ccccc1N1CCN(c2ncccn2)CC1	4	84*	86*	0.2	-3	0.1
O=C(N1CCN(Cc2ccccc2)CC1)C12CC3CC(CC(C3)C1)C2	-2	99*	72*	0	5	0.3
CCOc1ccccc1NC(=O)c1ccccc1-c1nc(-c2ccccc2OC)no1	-12	39	63*	0.6	24	0.4
COc1ccc(CNc2oc(COc3ccc(Cl)cc3)nc2C#N)cc1	3	31	29	0.7	30	0.7
COC(=O)CSc1nnc(C)n1-c1cccc(C#N)c1	6	-23	-18	1.2	14	1.2
O=C(c1ccc(N2C(=O)CCC2=O)cc1)N1CCN(c2ccccc2)CC1	-4	2	23	1	-2	0.8
O=C(NCc1cccc(Cl)c1)c1cccc(C(F)(F)F)c1	-1	62*	-31	0.4	21	1.3
CCC(=O)c1ccc(OCC(O)Cn2c(C)nc3ccccc32)cc1 (stereo not given)	7	72*	50*	0.3	14	0.5
Cc1cc(C(=O)OCC(=O)NCCCN2CCCC2=O)c2ccccc2n1	0	0	-4	1	17	1

Source: PubChem (several laboratories)
